Data published in PubChem BioAssay AID873 (PCMD, 2007).
Values joined by “and” are separate entries in the source; they are usually repeats but may differ in a detail not shown here. Equal values may be shown once. Screen size: about 210,000 compounds; about 1,300 (0.62%) were called active. This is one part of a sample in which actives are shown more often than they occur.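 The calls were made as follows: active = inhibition of 40% or more; inactive = the rest.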 A structure can be active in one record and inactive in another.

What follows are molecules tested against Kallikrein-5 (Homo sapiens) (UniProt Q9Y337) (assay: inhibition of kallikrein 5 (hK5) activity – biochemical, 1536-well, primary screen (AID 873;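 also: 0% = enzyme controls without compound and 100% = no-enzyme blanks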)). Conditions: recombinant hK5, fluorogenic AMC substrate cleavage; at 5 µM; stronger effect = higher value.
Sequence of Kallikrein-5 (Homo sapiens) (Q9Y337 67-293 limits assumed): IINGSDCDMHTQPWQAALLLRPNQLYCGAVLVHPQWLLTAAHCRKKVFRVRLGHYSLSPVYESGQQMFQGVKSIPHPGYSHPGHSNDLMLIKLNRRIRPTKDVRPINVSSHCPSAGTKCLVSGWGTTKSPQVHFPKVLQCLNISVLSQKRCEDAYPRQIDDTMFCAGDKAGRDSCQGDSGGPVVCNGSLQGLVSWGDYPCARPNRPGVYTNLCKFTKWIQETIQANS

inhibition, inactive:
C=CCNC(=S)N/N=C/c1ccc(C)s1 -12.8%
COc1cccc2c(O)cc(=O)n(C)c12 -13.9%
CC(=O)c1ccc(S(=O)(=O)N2CCN(C(=O)/C=C/c3ccc4ccccc4n3)CC2)cc1 -6.25%
Cc1cccc(NC(=S)Nc2ccc(Cl)c(Cl)c2)c1 -7.18%
Brc1ccc2ncnc(NCc3cccnc3)c2c1 -4.89%
COCCNC(=S)N1CCN(C)CC1 0.97%
CC(=O)c1sc2nc(SCC(=O)N3CCCCC3)[nH]c(=O)c2c1C -8.76%
O=C(Cc1ccccc1)N1N=C(c2ccncc2)CC1(O)C(F)(F)F (stereo not given) -2.66%
C=CCn1c(SCCOc2ccc(OC)cc2)nnc1C(NC(=O)c1ccc(OC)cc1)C(C)C (stereo not given) 2.79%
Cc1cccc(NC(=O)c2ccc([N+](=O)[O-])o2)c1 -2.56%
CC(C)CCN1NC2(CCC(C)CC2)NC1=S (stereo not given) 0.13%
CCc1cc(CNC(=O)CC2C(=O)NCCN2Cc2ccccc2C(F)(F)F)on1 (stereo not given) -3.44%
O=c1[nH]c2cccnc2n1-c1ccc([N+](=O)[O-])cc1 0.04%
Cc1ccc(S(=O)(=O)N(C)CC(=O)OCC(=O)Nc2ccccc2)cc1 2.05%
C/C(Cc1ccccc1)=N\NC(=O)CNC(=O)c1cccc(Br)c1 -15.8%
COc1cc(NS(=O)(=O)c2ccccc2)ccc1-n1nc(C)cc1C -1.07%
COc1ccccc1N1CCN(Cc2ccc(OC)c3ccccc23)CC1 -4.66%
CCc1c(C)nc2c(-c3ccccc3)c(C)nn2c1Nc1ccc(NC(C)=O)cc1 -10.1%
COc1ccc(-c2noc(CN(C)S(=O)(=O)c3ccc(C)cc3)n2)cc1 1.11%
CCCc1cc(-c2nc(-c3ccc(C)cc3)cs2)ccn1 -10.9%
Cc1cccc(NC(=O)/C(=C\c2ccco2)NC(=O)c2ccccc2)c1 -17.2%
Cc1cc2c(cc1C)N(Cc1ccccc1)C1=NCCCN12 -0.81%
Cc1c(C(=O)N/N=C/c2ccccc2)[nH]c2c([N+](=O)[O-])cccc12 7.11%
CC12COC3(C(=O)Nc4ccc(Cl)cn4)CC1CCC32C (stereo not given) -6.22%
CCC(=O)/C=C1\Sc2ccccc2N1CC -8.47%
COc1ccc(C(C(=O)NC(C)(C)C)N(C(=O)Cn2nnc3ccccc32)c2ccc(C(C)=O)cc2)cc1O (stereo not given) -4.08%
COc1cc2c(cc1OC)C(/C=C/c1ccco1)=NCC2 4.43%
Cc1coc2cc3oc(=O)c(CCC(=O)O)c(C)c3cc12 -1.04%
CCC(=O)Nc1ccc(C(=O)Nc2cccc(OC)c2)cc1 -2.36%
Cc1ccnc(NC(=O)CCC(=O)N(CC(=O)NCc2ccccc2)Cc2ccco2)c1 -56.9%
O=C(O)CCCC(=O)Nc1ccc(Oc2cccc(C(F)(F)F)c2)nc1 -2.65%
Cc1ccc(Oc2nc(-c3ccccn3)nc3ccccc23)cc1 -11.3%
Cc1nc2cc(NC(=O)Nc3cccc(F)c3)ccc2n1C 17%
CSc1ccc(CN(C)CC(=O)NCc2ccc(F)cc2)cc1 -2.79%
Clc1ccc(-c2cc(-c3ccccn3)on2)c(Cl)c1 -3.93%
Cc1onc(C(=O)NN)c1-c1csc(COc2ccccc2)n1 -6.54%
O=C(Cn1cc(C(=O)c2cccs2)c2ccccc21)NCc1cccs1 -1.96%
COCCCNC(=O)c1ccc2c(c1)ncn2-c1ccccc1OC -11.7%
NC(=O)Cc1ccc2sc(-c3ccccc3)nc2c1 29.8%
S=C(NCCc1ccccc1)Nc1ccccc1 2.79%
Clc1ccc2nc(-c3ccccc3)nc(C(Cl)Cl)c2c1 0.33%
COC(=O)c1nc(NC(=O)c2ccc(Cl)cc2)n[nH]1 -14.4%
CC1C(=O)NC(=O)C1c1ccccc1 (stereo not given) 1.86%
Cc1nc(N)[nH]c(=O)c1Oc1cccc(C(F)(F)F)c1 -0.74%
C=CCN(C(=O)Nc1ccc2oc(C)nc2c1)c1ccccc1 -6.89%

inhibition, -2.57% (inactive) and 43.4% (active):
CCN1C(=O)/C(=C2/Sc3ccccc3N2CCCS(=O)(=O)O)SC1=S

inhibition, active:
Cc1ccc(OCC(O)CN2CCN(CC(O)COc3ccc(C)cc3Cl)CC2)c(Cl)c1 (stereo not given) 45.3%
CC1CC(C)(C)n2c(O)c(N=NC(N)=S)c3cccc1c32 (stereo not given) 50.7%
C/C(Cc1ccccc1)=N\NC(=O)CNC(=O)c1ccccc1Cl 47.7%
CSc1nc(-c2ccco2)nn1C(=O)c1ccccc1Cl 52.2%
C=CCN(C(=O)Nc1ccc2c(c1)nc(C)n2C)c1ccccc1 41%
COc1cccc2c(C)c(C(=O)O)[nH]c12 90.6%
Cc1ccc(-c2csc(-c3cc(C)on3)n2)cc1 44.8%
Cc1nc(Cl)c2oc3ccccc3c2n1 42.9%
O=C(CSc1nc2c(cnn2-c2ccc(F)cc2)c(=O)[nH]1)N1CCCCCC1 68.2%
